In PubChem BioAssay AID1159580 (chemical genetic matrix, 2015):
About 2,000 (36%) of roughly 5,500 compounds were called active. Another 18% or so got no clear call; they are omitted. Rule as the data show it: active = normalized growth mostly below about 0.91 (no sharp cut-off); inconclusive = no clear call, values can overlap the other calls; inactive = mostly above about 0.92. The list shows a part of the results.

Assay: chemical genetic growth profiling, strain panel (AID 1159580);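 also: tested at 20 µM; growth read once vehicle control cultures reached saturation at 30 °C; 1 = growth at the plate median or of vehicle wells; lower values mean less growth of the strain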
Details: S. cerevisiae deletion strains, growth OD

Measured: normalized growth

C=C1C(=O)O[C@@H]2[C@H]3O[C@]3(C)CCC=C(C)CC[C@@H]12
active: locus YGR229C, strain SMI1, active compounds read low 0.822 | locus YJR075W, strain HOC1, active compounds read low 0.906 | locus YMR307W, strain GAS1, active compounds read low 0.766
inactive: locus YAL040C, strain CLN3, active compounds read low 0.966 | locus YCL061C, strain MRC1 (second series), active compounds read low 0.96 | locus YDR363W, strain ESC2, active compounds read low 0.969 | locus YER002W, strain NOP16, active compounds read low 0.981 | locus YNL175C, strain NOP13, active compounds read low 0.956 | locus YNL197C, strain WHI3, active compounds read low 0.95 | locus YNL224C, strain SQS1, active compounds read low 0.967 | locus YNL322C, strain KRE1, active compounds read low 0.945 | locus YOR083W, strain WHI5 (second series), active compounds read low 0.972 | locus YPL055C, strain LGE1, active compounds read low 0.945
